In the library only some 19% were active in any assay of this set; here they are far more common.
TDP1 cell CPT = growth inhibition of DT40 Tdp1-/-;hTDP1 cells with camptothecin (screen for TDP1 inhibitors). AID 686979. chicken DT40 Tdp1-/-;hTDP1 cells + 20 nM CPT, ATP luminescence, 48 h. actives 12% (n = 420,000). Potency, µM (highest dose often 46.2 µM), for inactives: at the highest dose activity change, negative = growth inhibition, actives largely listed as inhibitors; also: potency is read from the fitted curve at half-maximal effect; % is scaled to controls: 0 for no effect and ±100 for the full control effect; nearly all actives have a fitted effect of over 55% in size
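Cell growth measured by CellTiter-Glo luminescence after a minimum 48 h, 37 C compound exposure with 20 nM CPT in Tdp1-knockout DT40 cells stably expressing hTDP1, seeded 400/well; qHTS titration format.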
HepG2 viability = HepG2 cytotoxicity, counter-screen for TGF-b inhibitors. Potency, µM (titrated, usually from 46.1 µM), for the others: at the highest dose activity change, negative = cytotoxicity, most hits filed as cytotoxic. HepG2 CAGA-GFP viability, ATP luminescence, 18 h. actives 0.76% (n = 410,000); also: potency is read from the fitted curve at half-maximal effect
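CellTiter-Glo luminescence gave cytotoxicity after 18 hours at 37 degrees C. The cells were HepG2 CAGA-GFP in 1% FBS DMEM, stimulated with 500 pg/mL TGF-beta after compound addition. %Activity was normalised to no-cell wells (complete cell-killing) and DMSO (no toxicity), and curves were fitted and classified.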
TDP1 cell noCPT = qHTS for Inhibitors of human tyrosyl-DNA phosphodiesterase 1 (TDP1): qHTS in cells in absence of CPT; Potency, µM (series often up to 46.2 µM), inactives show at the highest dose activity change, negative = growth inhibition, usual class: inhibitors; AID 686978, 2013; actives 15% (n = 420,000); DT40 Tdp1-/- hTDP1 cells, no CPT, ATP luminescence, 48 h; also: potency is read from the fitted curve at half-maximal effect; % is scaled to controls: 0 for no effect and ±100 for the full control effect; nearly all actives have a fitted effect of over 55% in size
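Cells were dispensed at 400 per well, compounds added by pin tool, plates incubated ≥48 hr at 37 °C, then CellTiter-Glo added for 30 min at room temperature before luminescence reading. Line: DT40 Tdp1-/- complemented with hTDP1; camptothecin omitted.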
ASM inhibitor = blocks human secretory acid sphingomyelinase | P17405 | placental ASM, HMU-PC fluorogenic substrate, 60 min | Potency, µM (titrated, usually from 57.5 µM), inactives show top-dose activity change, negative = inhibition, most hits filed as inhibitors | actives 0.006% (n = 340,000); also: potency is read from the fitted curve at half-maximal effect
Target sequence (P17405 47-631 limits assumed): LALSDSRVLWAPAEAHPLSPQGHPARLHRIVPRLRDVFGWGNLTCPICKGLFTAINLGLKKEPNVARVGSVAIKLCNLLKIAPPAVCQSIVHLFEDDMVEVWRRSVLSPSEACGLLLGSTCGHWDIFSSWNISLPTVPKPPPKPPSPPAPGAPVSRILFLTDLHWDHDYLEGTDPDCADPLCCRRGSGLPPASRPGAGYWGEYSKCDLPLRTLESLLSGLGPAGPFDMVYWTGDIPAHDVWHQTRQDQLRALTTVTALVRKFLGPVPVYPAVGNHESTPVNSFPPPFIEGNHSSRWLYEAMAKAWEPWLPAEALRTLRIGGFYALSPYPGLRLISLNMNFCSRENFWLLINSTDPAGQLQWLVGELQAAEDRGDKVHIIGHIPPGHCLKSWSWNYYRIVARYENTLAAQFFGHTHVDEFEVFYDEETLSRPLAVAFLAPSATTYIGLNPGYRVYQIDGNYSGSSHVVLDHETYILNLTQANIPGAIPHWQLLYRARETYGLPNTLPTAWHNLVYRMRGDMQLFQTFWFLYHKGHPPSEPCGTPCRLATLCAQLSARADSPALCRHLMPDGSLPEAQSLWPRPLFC
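Human placenta-derived ASM enzyme was preincubated with compound for 10 minutes at room temperature, then given fluorogenic substrate HMU-PC0 (9 uM final) for 60 minutes at 37 °C; a pH 10 stop preceded fluorescence reading at Ex 386/Em 447 nm.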
IL-1B inflam inh = inhibitors of inflammasome signaling (IL-1 beta secretion); THP-1 LPS/ATP IL-1B secretion, AlphaLISA, 16 h; hits give low values; activity change, % at 57.5 µM; actives 4.7% (n = 360,000); AID 743279; in the data active = activity change below about -50%; inconclusive = mostly about -30% to -49%; also: % is scaled to controls: 0 for no effect and ±100 for the full control effect
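THP-1 cells pretreated 1 hr with compounds (up to 57.5 uM final), then stimulated with LPS (250 ng/mL final) plus ATP (1.25 mM final); secreted IL-1B measured by AlphaLISA after 16 hr, decreased signal indicating inhibition.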
TGFb SMAD3 inh = blocks TGF-b signaling | HepG2 CAGA-GFP TGF-b/SMAD3 reporter, GFP fluorescence, 18 h; TGF-beta stimulated, 500 pg/mL final | Potency, µM (highest dose often 46.1 µM), without a hit: top-dose activity, negative = inhibition, usual class: inhibitors | actives 1.2% (n = 410,000) | AID 588855; also: potency is read from the fitted curve at half-maximal effect; % is scaled to controls: 0 for no effect and ±100 for the full control effect; nearly all actives have a fitted effect of over 65% in size
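Per well, imaged GFP fluorescence of HEPG2 CAGA-GFP cells gives the signal; cells get compound, then TGF-beta (500 pg/mL final), 18 h at 37 degrees C; %Activity versus -TGF-beta and +DMSO controls.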
* = called active by the depositor; ? = inconclusive; · = no result shown. Unless noted, calls follow the shape of the dose curve; as a rule, active = well fitted curve in the direction sought with a large enough effect; inconclusive = small, poorly fitted or top-dose-only effect, or another doubt; inactive = no such curve, though single readings can be large; an effect the other way counts as inactive or inconclusive.

SMILES	TDP1 cell CPT	HepG2 viability	TDP1 cell noCPT	ASM inhibitor	IL-1B inflam inh	TGFb SMAD3 inh
O=C(CSc1ncccn1)NC(=O)NC1CCCC1	-1%	-1%	4%	·	4	5%
CCOc1ccc(/C=C/C(O)=C2/C(=O)N(C)C3(C)CC2c2ccccc2O3)cc1OC (stereo unspecified)	5.8µM*	-9%	8.2µM*	223%	-101*	-19%
Cc1cc(/C=C2\SC(=S)NC2=O)cc(C)c1O	?	-48%	?	-7%	?	21%
O=C(Nc1ccc(Br)c2ccccc12)c1ccc2ccccc2c1O	8.2µM*	2%	8.2µM*	58%	-51*	?
Cc1cccc(C)c1NC(=O)CN(Cc1ccccc1)Cc1ccccc1	?	-41%	21µM*	·	-1	?
COc1cc(/C=N/NC(=O)c2sc(N)c(C#N)c2C)ccc1O	?	-24%	15µM*	-9%	-90*	?
Cc1cc(N2CCC(C)CC2)nc2ccc(NC(=O)Cc3ccccc3Br)cc12	21µM*	-19%	13µM*	·	·	?
CC1(C)Cc2c(sc3nnn(Cc4ccc(Cl)cc4)c(=O)c23)CO1	?	-3%	13µM*	-13%	-9	-19%
O=[N+]([O-])c1cc(Cl)cc(/C=N\Nc2ccccn2)c1O	5.2µM*	-44%	5.2µM*	-5%	126	?
CC1(Oc2cccc(F)c2)CCN(Cc2ccc(-c3ccccn3)cc2)C1 (stereo unspecified)	?	-30%	18µM*	·	7	20%
CC(C)(C)c1ccc(NC(=O)N2CCN(c3ccc([N+](=O)[O-])cn3)CC2)cc1	3.3µM*	6%	8.2µM*	-11%	·	-29%
CCN(CC(=O)NNC(=O)c1ccccc1)Cc1ccc(OC)c(F)c1	7%	0%	8%	5%	-8	26%
CCc1cccc(C)c1NC(=O)Cn1ncc2c3ccccc3n(Cc3ccccc3)c2c1=O	10µM*	-3%	8.2µM*	·	·	5%
COc1ccc(Cl)cc1NC(=O)CNc1ccccc1CN(C)C1CCCCC1	?	-1%	?	-2%	-214*	-17%
Cc1cccc(-c2ccc3[nH]c4c(c3c2)CCN2C[C@@H]([C@H](C)OC(=O)Nc3ccccc3C)[C@@H](N(C)C(=O)Nc3ccccc3C)C[C@@H]42)c1	?	-60%	26µM*	·	-21	?
C=CCN1C(=O)CSc2ccc(C(=O)NC3CCCCC3)cc21	?	2%	?	5%	-9	3%
O=C(/C=C/c1ccc(S(=O)(=O)N2CCOCC2)cc1)N1CCN(c2ccccc2)CC1	12µM*	-25%	1µM*	-5%	-25	-9%
O=C(Cc1ccc(NC2=NC3CS(=O)(=O)CC3S2)cc1)NCCc1ccccc1 (stereo unspecified)	4%	1%	-4%	4%	-2	1%
Cc1cccc(N(CC(O)CON=C2c3ccccc3-c3ccccc32)S(C)(=O)=O)c1 (stereo unspecified)	?	-94%	?	-19%	?	?
CCOC(=O)c1cnc2c(C)cc(C)cc2c1Nc1ccccc1OCC	-20%	-16%	-8%	·	·	-4%
Cc1nnsc1C(=O)Nc1ccc(S(=O)(=O)N2CCCCC2C)cc1 (stereo unspecified)	?	-21%	?	0%	0	?
Fc1ccccc1-c1ccc(/C=N/Nc2nc3ccccc3[nH]2)o1	?	-57%	?	88%	0	13µM*
O=C(COC(=O)c1ccc(S(=O)(=O)N2CCCC2)cc1)NCc1ccco1	-1%	8%	1%	-2%	27	8%
COc1ccc(OCCN2CCC(C(=O)NC(c3ccccc3)c3ccc4ccccc4n3)CC2)cc1 (stereo unspecified)	?	6.3µM*	?	·	-80*	?
CCOc1ccc(C(=O)Nc2ccc3c(c2)OCO3)cc1OCC	-3%	-1%	-8%	0%	8	-4%
O=C(Cn1nc(C(=O)O)c2ccccc2c1=O)Nc1cccc(S(=O)(=O)N2CCCCC2)c1	-25%	-11%	-20%	?	-9	-1%
